Rows were chosen to be rich in hits. Some 1.6% of all compounds tested hit in one or more screens of this group.
E-sel TNF inh: E-selectin induction blockers in HUVEC – imaging, immunofluorescence, high content, primary screen; HUVEC TNFa-induced E-selectin immunofluorescence; inhibition, % at 2 µM; actives 0.71% (n = 120,000);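 active = inhibition above the batch mean plus 3 SD, and confirmed as a hit on visual image review, cut at about 43% in these data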;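 also: 0% = TNF-stimulated DMSO wells and 100% = unstimulated control wells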
IL1B NFkB inh: inhibitors of IL-1B driven NFkB p65 nuclear import, primary screen, imaging, HUVEC, IL-1B stimulus, high-content imaging. HUVEC IL-1B NFkB p65 nuclear translocation imaging. inhibition, % at 2 µM. actives 0.43% (n = 94,000). AID 796, 2007;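 active = inhibition above about 30% together with a positive call from visual inspection of the well image, limit read from the data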;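 also: nuclear over cytoplasmic p65 intensity ratio measured by imaging; 0% = IL-1B stimulated DMSO wells and 100% = unstimulated DMSO wells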
VCAM1 TNFa inh: inhibitors of TNFa-induced VCAM1 expression, primary screen, imaging, HUVEC, TNFa stimulus, immunofluorescence; actives 0.48% (n = 95,000); AID 802, 2007; HUVEC TNFa-induced VCAM-1 immunofluorescence, high-content imaging; inhibition, % at 2 µM;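 active = inhibition above the batch mean plus 3 SD, with images confirmed as a hit by eye, cut at about 37% in these data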;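 also: 0% = TNF-stimulated DMSO wells and 100% = unstimulated control wells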
HUVEC tox TNFa: cytotoxicity in TNFa-stimulated HUVEC, primary screen, cytotoxicity control for VCAM1 expression modulator project, imaging, Hoechst nuclei count; HUVEC TNFalpha-stimulated, Hoechst cell count; cell count reduction, % at 2 µM; actives 0.17% (n = 93,000);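 active = cell count reduction exceeding the screen mean by over 5 SD, scaled to untreated wells per plate, cut at about 78% in these data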;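 also: cells counted after 24 h of TNF alpha exposure following the 1 h pretreatment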
IL1B cytotox: cytotoxicity in IL-1B stimulated HUVEC, primary screen, cytotoxicity control for IL-1B NFkB translocation project, imaging, Hoechst nuclear count, IL-1B stimulus; HUVEC cell count loss; cell count reduction, % at 2 µM; actives 0.41% (n = 94,000); AID 845, 2007;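 active = cell count reduction more than 3 SD above the screen-wide mean, cut at about 70% in these data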;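 also: normalized per plate to untreated control cells as the no-loss baseline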
NFkB transloc pot: enhancers of NFkB p65 translocation in HUVEC – imaging, IL-1B stimulus, high-content imaging, primary screen; HUVEC IL-1B NFkB p65 nuclear translocation imaging; AID 819, 2007; activation, % at 2 µM; actives 0.3% (n = 94,000);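 active = activation above 40%, about the mean plus 3 SD, also judged a hit on visual image review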;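 also: percent activation is computed from the nuclear over cytoplasmic p65 intensity ratio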
Starred values were filed as active, the others as inactive; ? = inconclusive; nt = no result shown.

SMILES | E-sel TNF inh | IL1B NFkB inh | VCAM1 TNFa inh | HUVEC tox TNFa | IL1B cytotox | NFkB transloc pot
CCOC1=NC(C(=O)O)c2ccccc2/C(=C(/C)Cl)N1 (centres undefined) | nt | 7 | 92* | 54 | 9 | -7
CCOc1ccc(OCC)c(NC(=O)C2CCCN2S(=O)(=O)c2cccc3cccnc23)c1 (centres undefined) | -16 | -15 | 12 | -7 | -10 | 15
C=CCn1c(SCC(=O)NCc2ccccc2)nnc1-c1ccccc1O | 40* | 16 | -5 | 1 | 26 | -16
O=C(Cc1ccc(Cl)cc1)N/N=C/c1ccncc1 | 8 | nt | nt | nt | nt | nt
Cn1cc(/C=N/n2cnc3scc(-c4ccc(Cl)cc4)c3c2=O)c2ccccc21 | nt | 37* | 75* | 65 | 57 | -37
COc1ccc(CNc2ccc3c(c2)ncn3-c2ccccc2OC)cc1 | 5 | 4 | -6 | -11 | -16 | -4
COC(=O)C1=C(C)N(C)C(=S)NC1c1ccc(OC)cc1OC (centres undefined) | -45 | nt | nt | nt | nt | nt
CCSC1=NC2(CCCCC2)Nc2sc3c(c21)CCCC3 | -9 | 7 | 6 | -32 | -7 | -7
C=CCn1c2ccccc2c2nnc(SCC(=O)NC(C(=O)OC)C(C)C)nc21 (centres undefined) | 28 | -16 | 14 | -14 | 89* | 15
O=C(Nc1ccccn1)NC12CC3CC(CC(C3)C1)C2 | 7 | -20 | -8 | -13 | -23 | 20
O=C(O)c1coc2ccccc12 | -3 | -57 | 10 | -22 | -18 | 57*
O=C(NCCCn1ccnc1)/C(=C\c1cccnc1)NC(=O)c1ccccc1F | 21 | nt | nt | nt | nt | nt
CC1CCc2c(sc3nc(CN4CCN(S(=O)(=O)c5ccccc5[N+](=O)[O-])CC4)[nH]c(=O)c23)C1 (centres undefined) | 42 | nt | nt | nt | nt | nt
CCCc1cc(=O)n2c([nH]c3ccccc32)c1C#N | 1 | 36* | 4 | -30 | -17 | -36
O=C(c1ccc(F)cc1)N1CCCCC(Sc2nnc3ccccn23)C1=O (centres undefined) | 6 | 30* | 12 | 34 | -12 | -30
Cc1ccc(N/N=C/c2ccc(N3CCOCC3)cc2)cc1C | -6 | -6 | 67* | nt | 3 | -3
O=C(CSc1ncccc1-c1nc2ccccc2[nH]1)N1CCN(c2ccccc2F)CC1 | -9 | -15 | 22 | -12 | 85* | 15
CCN(CC)c1ccc2c(Cl)c(Br)c(=O)oc2c1 | 96* | -25 | 16 | -23 | -26 | 25
CC(c1ccccc1)C1C(C#N)=C(N)OC2=C1C(=O)CCC2 (centres undefined) | -14 | -116 | 8 | -25 | -6 | 116*
CSc1nnc([C@@H](NC(=O)OC(C)(C)C)C(C)C)o1 | -4 | 10 | 14 | 28 | 5 | -10
CCOC(=O)c1nnn(-c2ccc(OC)cc2)c1N | -6 | 0 | 9 | 8 | 8 | 0
O=C(NCc1ccccn1)NC12CC3CC(CC(C3)C1)C2 | nt | 95* | 5 | -5 | 89* | -95
CCOC(=O)N1CCN(c2nc(C)c3c(n2)CC(C)CC3=O)CC1 (centres undefined) | 0 | -40 | -4 | 0 | -4 | 40*
O=C(N/N=C/c1ccncc1)c1ccccc1 | -3 | 1 | 62* | 56 | 2 | -1
O=C(COc1ccc2ccccc2c1)N/N=C/C1CC=CCC1 (centres undefined) | -11 | nt | nt | nt | nt | nt
SMILES | E-sel TNF inh | IL1B NFkB inh | VCAM1 TNFa inh | HUVEC tox TNFa | IL1B cytotox | NFkB transloc pot
COc1ccc(N=C2SCC(=O)N2c2ccc(OC)cc2)cc1 | 87* | 7 | -15 | -9 | 7 | -7
Cc1cc2cc(C=C(C#N)C#N)c(Cl)nc2cc1C | 58* | nt | nt | nt | nt | nt
Cc1cc(-n2nc(C)cc2C)nc(NS(=O)(=O)c2ccccc2)n1 | 58* | nt | nt | nt | nt | nt
Cc1ccc(NC(=S)NCC2CCCO2)cc1C (centres undefined) | -29 | 11 | -9 | -7 | 91* | -11
Cc1ccc(NCC(=O)NNC2=NCCC2)c(C)c1 | -7 | nt | nt | nt | nt | nt
O=C(Cn1c(=O)n(-c2ccc(F)cc2)c(=O)c2sccc21)NC1CCCCC1 | 3 | nt | nt | nt | nt | nt
NC(=O)c1c(NC(=O)Cc2cccs2)sc2c1CCC2 | 6 | -3 | 92* | 1 | -15 | 3
O=C(CN1CCSCC1)N/N=C/c1ccc(F)c(F)c1 | -2 | nt | 10 | -10 | nt | nt
CCOC(=O)N1CCN(C(=O)CCNS(=O)(=O)c2ccc3c(c2)c(=O)n(C)c(=O)n3C)CC1 | 7 | nt | nt | nt | nt | nt
COC(=O)CSc1nc(N)nc(C)c1Br | 63* | -57 | 10 | -4 | -17 | ?
Oc1ccc(N2CCN(c3ncnc4sc(-c5ccccc5)cc34)CC2)cc1 | 100* | nt | nt | nt | nt | nt
COc1ccc(-c2cc3ncc(C(C)=O)c(C)n3n2)cc1 | -2 | nt | nt | nt | nt | nt
COC(=O)c1ccc(Oc2cc(C)nc(NCc3ccccc3)n2)cc1 | 1 | 4 | -8 | -23 | 22 | -4
COc1ccc(-c2cc(C(=O)Nc3cnn(Cc4ccccc4C)c3)no2)cc1OC | 78* | 2 | -4 | -21 | -6 | -3
CC(C)Sc1nnc(CNC(=O)C23CC4CC(CC(C4)C2)C3)n1C1CCCCC1 | 6 | nt | nt | nt | nt | nt
CCn1c(NCc2cccs2)nc2ccccc21 | -7 | 7 | 9 | -10 | 87* | -7
CN(N)c1nc(-c2ccccc2)nnc1C(F)(F)F | 11 | 1 | 1 | -31 | 86* | -1
CN1CCN(Cc2cc(=O)oc3cc4c(cc23)CCC4)CC1 | nt | -41 | -1 | -26 | -12 | 41*
COc1cc(/C=C2\SC(=S)N(CC(=O)Nc3ccc(O)cc3)C2=O)cc(OC)c1OC | 74* | nt | nt | nt | nt | nt
COc1cccc(NS(=O)(=O)c2ccc3[nH]cc(C(=O)NCCC(C)C)c(=O)c3c2)c1 | 33 | 19 | -5 | -22 | 91* | -19
CNC(=O)c1sc(-c2ccccc2)nc1C | -3 | -19 | -1 | 6 | -13 | 19
CCC(C(=O)Nc1sc(C(N)=O)c(C)c1C(=O)OC)c1ccccc1 (centres undefined) | -26 | nt | nt | nt | nt | nt
CS(=O)(=O)Nc1ccc(C(=O)N2CCN(c3ccccc3F)CC2)cc1 | 10 | -2 | 28 | -13 | 41 | 2
CCOC(=O)COc1ccc2cc(C(=O)OCC)c(=O)oc2c1 | nt | 2 | 16 | -11 | -3 | -2
CCN(CC)S(=O)(=O)c1cc(F)ccc1OC | -5 | 6 | 0 | -14 | 77* | -6
CC(=O)Nc1ccc(NC(=O)CN2CCN(c3cccc(C(F)(F)F)c3)CC2)cc1 | -7 | 34* | -13 | -9 | -24 | -34
O=C(Nc1ccccc1)OCCNC(=O)c1ccccc1 | 6 | -40 | 20 | -7 | -66 | 40*
CCOC(=O)/C(=C\c1cccnc1)C(=O)c1cc(C(C)=O)c(Nc2ccccc2)s1 | 18 | -1 | 54* | 37 | -5 | 1

Screens: PubChem, Columbia University Molecular Screening Center
